In PubChem BioAssay AID687030 (Broad Institute, 2013):
In all, about 1,400 compounds went through this assay and about 10 (0.7%) were called active. Only a sample is shown. Potency and affinity values are given separately. A number with no mark means an inactive call. The rule behind the calls is not given here.

Test: BHK-21 cell toxicity, dose response, cytotoxicity control, plate reader, cherry-pick samples (AID 687030);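 note: cells were exposed to compound for three days before reading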
Conditions: BHK-21 cells; series mostly up to 19.5 µM; activity change, negative = toxicity: at the top concentration

For C=CCC1NS(=O)(=O)OC(COC)C1C (stereo not drawn), which “activity change, negative = toxicity” value is on record?
The value was 7.81%.

With COCCCNc1oc(-c2ccccc2F)nc1C#N as the molecule, how does the “activity change, negative = toxicity” value read?
The value was -1.28%.

With COc1ccc(-c2cc(NC=O)c3ncc(-c4cc(OC)c(OC)c(OC)c4)n3c2)c(OC)c1 as the molecule, how does the “activity change, negative = toxicity” value read?
Its value is -22.7%.

Which “activity change, negative = toxicity” value does the source give for COC(=O)C(Cc1csc2ccc(Cl)cc12)NC(=O)c1ccc(Cl)cc1 (stereo not drawn) here?
Its value is 1.57%.

Which “activity change, negative = toxicity” value does the source give for COc1ccc(NC(=O)N[C@@H]2CC[C@@H](CCNS(=O)(=O)c3cccc(Cl)c3)O[C@@H]2CO)cc1 here?
Its value is 8.65%.

With COc1ccc(NC(=O)N[C@H]2CC[C@@H](CCn3cc(C4(O)CCCC4)nn3)O[C@@H]2CO)cc1 as the molecule, how does the “activity change, negative = toxicity” value read?
The value was -4.13%.

For O=C(c1cccc(Cl)c1)N1CCC2(CC1)NCCc1[nH]cnc12, which “activity change, negative = toxicity” value is on record?
Its value is -0.584%.

With O=C(NCCN1CCOCC1)c1ccc2c(c1)N(Cc1ccc(F)cc1)C(=O)CS2 as the molecule, how does the “activity change, negative = toxicity” value read?
Its value is -1.79%.

For Cc1ccc(C(=O)NCC(=O)NCC(c2cccs2)N2CCOCC2)cc1C (stereo not drawn), which “activity change, negative = toxicity” value is on record?
The value was -3.9%.

With C[C@@H]1CN([C@H](C)CO)C(=O)c2cc(NC(=O)Nc3ccc(C(F)(F)F)cc3)ccc2O[C@H]1CN(C)C(=O)NC1CCCCC1 as the molecule, how does the “activity change, negative = toxicity” value read?
The value was -6.24%.

Which “activity change, negative = toxicity” value does the source give for CCCN(C)C1CN(Cc2cn(Cc3ccc(C)cc3)nn2)S(=O)(=O)C1 (stereo not drawn) here?
Its value is 1.6%.

Which “activity change, negative = toxicity” value does the source give for COc1ccccc1N1CCN(Cc2cnc3ccc(Cl)cn23)CC1 here?
Its value is 5.21%.

Which “activity change, negative = toxicity” value does the source give for C[C@H]1CN([C@@H](C)CO)C(=O)c2cccc(NC(=O)C3CCCCC3)c2O[C@@H]1CN(C)Cc1ccc(C(=O)Nc2ccccc2N)cc1 here?
Its value is -1.15%.

For C[C@@H]1CCCCO[C@@H](CN(C)C(=O)Nc2cccc3ccccc23)[C@H](C)CN([C@H](C)CO)C(=O)c2cc(NC(=O)CCC(F)(F)F)ccc2O1, which “activity change, negative = toxicity” value is on record?
The value was 4.27%.

Which “activity change, negative = toxicity” value does the source give for CCOC(=O)C1CCCN(c2c(N3CCOCC3)c(=O)c2=O)C1 (stereo not drawn) here?
The value was 1.44%.

With O=C(CN1CCN(C(=O)C2CCC2)CC1)Nc1ccc(F)cc1 as the molecule, how does the “activity change, negative = toxicity” value read?
Its value is -23.3%.

Which “activity change, negative = toxicity” value does the source give for CCCCNC(=O)O[C@H]1C[C@@H]2CCN3C(=O)CCC[C@H]([C@H]1Cc1ccccc1)[C@H]23 here?
Its value is -3.09%.

For Cn1cnc(S(=O)(=O)N[C@@H]2CC[C@H](CC(=O)NCC3CCCCC3)O[C@@H]2CO)c1, which “activity change, negative = toxicity” value is on record?
The value was -3.49%.

For CCC1(c2ccccc2)NC(=O)N(CC(=O)Nc2ccccc2C(=O)N2CCCCC2)C1=O (stereo not drawn), which “activity change, negative = toxicity” value is on record?
Its value is 5.31%.

Which “activity change, negative = toxicity” value does the source give for CS(=O)(=O)c1cccc(-c2nnc(NC(=O)c3ccc(S(=O)(=O)N4CCCC4)cc3)o2)c1 here?
The value was 3.15%.

With Clc1cc(Br)ccc1OCCCn1ccnc1 as the molecule, how does the “activity change, negative = toxicity” value read?
Its value is -1.16%.

Which “activity change, negative = toxicity” value does the source give for Clc1cc(Br)ccc1OCCOCCN1CCCC1 here?
The value was 1.69%.

For c1cc(-c2ccc(N3CCOCC3)cc2)n2cnnc2c1, which “activity change, negative = toxicity” value is on record?
Its value is 2.6%.

For COc1ccc(C2CC(c3ccccc3)=NN2S(=O)(=O)c2ccccc2)c(OC)c1 (stereo not drawn), which “activity change, negative = toxicity” value is on record?
The value was 5.02%.

With O=C(C[C@@H]1CC[C@@H]2[C@H](COC[C@H](O)CN2CC2CCOCC2)O1)N1CCOCC1 as the molecule, how does the “activity change, negative = toxicity” value read?
Its value is -3.67%.

Which “activity change, negative = toxicity” value does the source give for C[C@H](NC(=O)CCCOc1ccc(Cl)cc1Cl)c1nnc2ccccn12 here?
The value was -0.687%.

For Cc1ccc(NC(=O)c2nc[nH]c2C(=O)N[C@@H](C)C(=O)OC(C)(C)C)cc1, which “activity change, negative = toxicity” value is on record?
The value was -2.08%.

With Cc1ccc(NC(=O)c2ccc3c(c2)OCO3)cc1Cl as the molecule, how does the “activity change, negative = toxicity” value read?
The value was 2.36%.

Which “activity change, negative = toxicity” value does the source give for COc1ccc(OC)c(CN2C(=O)CN(S(C)(=O)=O)CC2(C)C(=O)NCc2ccccc2)c1 (stereo not drawn) here?
Its value is 6.21%.

With CNC(=O)C[C@H]1CC[C@@H]2[C@H](COC[C@@H](O)CN2C(=O)Nc2ccc3c(c2)OCO3)O1 as the molecule, how does the “activity change, negative = toxicity” value read?
Its value is -2.76%.

For CN(C)C1(CNC(=O)C2CCN(S(=O)(=O)c3ccccc3C(F)(F)F)CC2)CCCCC1, which “activity change, negative = toxicity” value is on record?
Its value is -1.27%.

For CC(C)(C)c1ccc(NC(=O)NC2CCCc3ccccc32)cc1 (stereo not drawn), which “activity change, negative = toxicity” value is on record?
The value was 5.49%.

With Cc1ccnc(NC(=O)c2ccc(Cl)c(S(=O)(=O)N3CCCC3)c2)c1 as the molecule, how does the “activity change, negative = toxicity” value read?
Its value is 1.18%.

With COc1cccc(NC(=O)CN(C)C(=O)c2cccc(S(=O)(=O)N3c4ccccc4CC3C)c2)c1 (stereo not drawn) as the molecule, how does the “activity change, negative = toxicity” value read?
The value was -7.69%.

Which “activity change, negative = toxicity” value does the source give for O=C(O)[C@]1(S(=O)(=O)c2ccccc2)C[C@@H]2ON=C(c3cccc(Br)c3)[C@@H]2C1 here?
Its value is -0.71%.

With COc1cccc(-c2ncc3ccccc3c2COC(=O)c2ccc(F)cc2)c1 as the molecule, how does the “activity change, negative = toxicity” value read?
The value was -5.22%.

For COc1ccc(C(N)c2csc(Nc3cc(Oc4ccccc4)ncn3)n2)cc1 (stereo not drawn), which “activity change, negative = toxicity” value is on record?
The value was 2.64%.

With CCN1[C@H](C(=O)NCCCN(C)C)[C@@H](CO)[C@@H]2Cn3c(ccc(-c4cccc(F)c4)c3=O)[C@@H]21 as the molecule, how does the “activity change, negative = toxicity” value read?
Its value is -0.329%.

For Cc1nc(CCNC(=O)CC2C(=O)NCCN2CC(C)C)nc2c1CCC2 (stereo not drawn), which “activity change, negative = toxicity” value is on record?
Its value is 1.12%.

Which “activity change, negative = toxicity” value does the source give for CCCS(=O)(=O)N1CCCC(C(=O)NCCc2cccc(C)c2)C1 (stereo not drawn) here?
The value was -3.14%.

Which “activity change, negative = toxicity” value does the source give for C[C@@H]1CN([C@@H](C)CO)S(=O)(=O)c2ccc(-c3ccncc3)cc2O[C@H]1CN(C)C(=O)CC1CC1 here?
The value was -5.55%.

With CC(=O)NC[C@H]1[C@H](c2ccc(-c3ccccc3F)cc2)[C@@H](CO)N1C(=O)C1CC1 as the molecule, how does the “activity change, negative = toxicity” value read?
The value was -6.85%.

Which “activity change, negative = toxicity” value does the source give for N#C[C@@H]1[C@H](c2ccc(-c3ccccc3F)cc2)[C@H](CO)N1C(=O)C1CC1 here?
Its value is -10.2% [at 21 µM].

Which “activity change, negative = toxicity” value does the source give for CCCNC(=O)C1(C)CCCN(Cc2ccc(C#N)cc2)C1 (stereo not drawn) here?
Its value is -0.631%.

With O=C(c1cc(-c2cccs2)on1)N1CCCc2ccccc21 as the molecule, how does the “activity change, negative = toxicity” value read?
The value was 4.97%.

For O=C1CCN(CCc2ccccc2)CCN1[C@H](COc1ccccc1)c1ccccc1, which “activity change, negative = toxicity” value is on record?
The value was 2.11%.

Which “activity change, negative = toxicity” value does the source give for O=C1CN(C(=O)COC(=O)c2c(F)cccc2Cl)c2ccccc2N1 here?
The value was 7.85%.

Which “activity change, negative = toxicity” value does the source give for COc1ccc(NC(=O)COC(=O)c2c(C)noc2C)cc1Cl here?
The value was -6.26%.

For C[C@H]1[C@H](c2ccccc2)C[C@@H](C(=O)O)C1(C)C, which “activity change, negative = toxicity” value is on record?
The value was 2.3%.

For COc1c(Cl)cc(Br)c(OC)c1C(=O)NC(=O)Nc1nc(C)cc(C)n1, which “activity change, negative = toxicity” value is on record?
Its value is -2.87%.

Which “activity change, negative = toxicity” value does the source give for CCCc1nc2c(C)cc(Br)cn2c1Cc1ccc(OC)cc1C here?
The value was -5.06%.

With CCN(c1ccccc1)S(=O)(=O)c1ccc(C(=O)N2CCN(c3ccccc3F)CC2)cc1 as the molecule, how does the “activity change, negative = toxicity” value read?
The value was -0.489%.

With CCCN1C[C@H](C)[C@H](OC)CN(C)C(=O)c2cc(NS(=O)(=O)c3cn(C)cn3)ccc2OC[C@@H]1C as the molecule, how does the “activity change, negative = toxicity” value read?
Its value is 0.807%.

Which “activity change, negative = toxicity” value does the source give for C#CCNC(=O)C[C@@H]1C[C@@]2(C(=O)OC)CCCCC=C2N(Cc2cccc3ccccc23)C1=O here?
The value was 0.38%.

For COc1ccc2c3c([nH]c2c1)[C@H](CO)N(C(=O)c1ccccc1)CC31CN(S(=O)(=O)c2cccs2)C1, which “activity change, negative = toxicity” value is on record?
The value was 0.044%.

With COc1cccc(S(=O)(=O)N2CC3(CN(C(=O)Nc4ccc(F)cc4)[C@H](CO)c4[nH]c5cc(OC)ccc5c43)C2)c1 as the molecule, how does the “activity change, negative = toxicity” value read?
Its value is -0.859%.

With COc1ccccc1NC(=O)N1CCN(c2ccccn2)CC1 as the molecule, how does the “activity change, negative = toxicity” value read?
Its value is 0.23%.

Which “activity change, negative = toxicity” value does the source give for CCOC(=O)C[C@H]1c2ccccc2S(=O)(=O)N1c1ccccc1 here?
Its value is 7.34%.
